The source of these data is PubChem BioAssay (Tox21).

Structures are written as SMILES. A number with no mark means an inactive call. Inconclusive results are not listed. Calls of active or inactive are those of the source. Unless noted, the call rests on the fitted dose curve.

The nature of experiment [1]: Nuclear factor erythroid 2-related factor 2/antioxidant responsive element (Nrf2/ARE) small molecule agonists: qHTS cell viability counter screen in human keratinocytes (AID 1919968; active means well fitted curve in the direction sought with a large enough effect in the repeat runs; an effect the other way counts as inactive or inconclusive; further: nearly all actives have a fitted effect of over 55% in size; further: potency means the concentration at half of the fitted maximal effect). The method in brief:
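Stably transfected HaCaT (KeratinoSens), 1,500/well. Test agents in DMSO were applied for 23 h, 37 C/5% CO2. CellTiter-Fluor was incubated 1 h before the fluorescence read.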
Background: In qHTS, concentration-response curves come from the screen itself.

A short description of experiment [2]: Nuclear factor erythroid 2-related factor 2/antioxidant responsive element (Nrf2/ARE) small molecule agonists: luciferase reporter gene qHTS assay in human keratinocytes (AID 1919969). Further: nearly all actives have a fitted effect of over 35% in size. Further: potency means the concentration at half of the fitted maximal effect.
Experiment [3] addresses KiSS-1 receptor (Homo sapiens) (UniProt Q969F8). In words: Human kisspeptin (KISS1R) small molecule agonists, calcium flux assay in KISS1R-HEK293 cells (AID 1920064; active means well fitted curve in the direction sought with a large enough effect in the repeat runs; an effect the other way counts as inactive or inconclusive). The method in brief:
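After overnight (18 h) culture at 37 C/5% CO2, human KISS1R-HEK293 cells received calcium dye for 1 h, then test compound; emission at 540 nm (excitation 480 nm) was tracked for 3 min.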
In general terms: Calcium assays in cells follow changes in intracellular calcium, usually with a dye or a luminescent sensor.

The nature of experiment [4]: G protein-coupled receptor (GPCR) small molecule agonists, calcium flux assay: HEK293 wild type cell line counter screen (AID 1920065). An outline of the steps:
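Following 18 h incubation at 37 C/5% CO2, plates got calcium dye for 1 h; compounds, ATP or DMSO were then pinned in and fluorescence followed kinetically (480/540 nm).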

Experiment [5] in a line: p53 small molecule agonists, cell-based qHTS assay with human liver microsomes (AID 1963577).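 Further: p53 response element beta-lactamase reporter cells with liver microsomes plus NADPH.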 The method in brief: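 HLM-supplemented p53RE-bla reporter assay: 16 h compound exposure at 37 C, microsomes and NADPH each 0.5 mg/mL final, read by fluorescence intensity.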
A short description of experiment [6]: p53 small molecule agonists, cell-based qHTS assay with human liver microsomes: qHTS cell viability counter screen (AID 1963579). Further: nearly all actives have a fitted effect of over 45% in size. Further: potency means the concentration at half of the fitted maximal effect. An outline of the steps: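 Viability of p53RE-bla cells is measured as CellTiter-Glo luminescence following a 16 h, 37 C incubation with compound, liver microsomes from human donors and NADPH.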
Experiment [7] is described as follows: p53 small molecule agonists, cell-based qHTS assay with rat liver microsomes: qHTS cell viability counter screen (AID 1963580). Further: nearly all actives have a fitted effect of over 45% in size. An outline of the steps:
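Cytotoxicity counter screen: intracellular ATP read by CellTiter-Glo luminescence in the p53 reporter wells. HCT-116 p53RE-bla cells were treated for 16 h at 37 C alongside rat liver microsomes and NADPH, each 0.5 mg/mL final.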

Experiment [8] in a line: p53 small molecule agonists, cell-based qHTS assay: qHTS cell viability counter screen (AID 1963581). Further: nearly all actives have a fitted effect of over 45% in size. Further: potency means the concentration at half of the fitted maximal effect. The method in brief: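 qHTS counter screen: 16 h compound exposure at 37 C of p53RE-bla HCT-116 cells (4,000 per well, seeded 5 h prior), cell viability by ATP luminescence.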
A short description of experiment [9]: p53 small molecule agonists, cell-based qHTS assay (AID 1963582; active means well fitted activation curve with a large enough effect in the signal ratio in the repeat runs, not every such curve was filed as active; the % refers to the signal ratio). An outline of the steps: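 Measured: fluorescence from cleaved LiveBLAzer substrate. System: p53RE-bla cells, 16 h compound treatment at 37 C, 2 h substrate step at room temperature.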
Experiment [10] addresses 5-hydroxytryptamine receptor 2A (Homo sapiens) (UniProt P28223). Put plainly: 5-hydroxytryptamine receptor 2A (HTR2A) small molecule antagonists, cell-based qHTS assay (AID 1963586). Further: nearly all actives have a fitted effect of over 45% in size. Further: potency means the concentration at half of the fitted maximal effect. An outline of the steps:
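CHO cells stably expressing human HTR2A were plated for 18 h at 37 C, then loaded with calcium dye for 1 h. Compounds were preincubated 5 min at room temperature before DOI (4 nM solution) was added. Kinetic fluorescence was read for 3 min.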

For experiment [11] the target is unchanged. Put plainly: 5-hydroxytryptamine receptor 2A (HTR2A) small molecule agonists, cell-based qHTS assay (AID 1963587). Further: nearly all actives have a fitted effect of over 30% in size. The method in brief: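 Kinetic calcium-flux fluorescence (2 min, 1 sec intervals) after compound addition in agonist mode. HTR2A-CHO cells were cultured 18 h, then dye-loaded 1 h at 37 C.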
Experiment [12] concerns the target Muscarinic acetylcholine receptor M1 (Homo sapiens) (UniProt P11229). Put plainly: Cholinergic receptor muscarinic 1 (CHRM1) small molecule antagonists, cell-based qHTS assay (AID 1963588). Further: nearly all actives have a fitted effect of over 40% in size. Further: potency means the concentration at half of the fitted maximal effect. An outline of the steps: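 Compounds were tested at 15 concentrations in three independent runs. Dye-loaded CHRM1-CHO cells were exposed 5 min at room temperature before stimulation by acetylcholine added at 50nM. Intracellular calcium was read kinetically on FDSS for 3 min.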

Experiment [13] shares this target. Put plainly: Cholinergic receptor muscarinic 1 (CHRM1) small molecule agonists, cell-based qHTS assay (AID 1963589). Further: nearly all actives have a fitted effect of over 35% in size. An outline of the steps: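 Kinetic fluorescence (1 s intervals) of calcium-sensitive dye in human M1 CHO cells after compound addition; cells pre-incubated 18 h at 37 C/5% CO2 and dye-loaded 1 h.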
Experiment [14] in a line: cAMP Responsive Elements (CRE) small molecule agonists, cell-based qHTS assay (AID 1963590). The method in brief: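 Test agents in DMSO were incubated 3 h at 37 C/5% CO2 with CRE-bla HEK 293T cells seeded 18 h earlier; LiveBLAzer B/G FRET substrate was added and read after 2 h at room temperature.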
Experiment [15] can be described thus: cAMP Responsive Elements (CRE) small molecule antagonists, cell-based qHTS assay (AID 1963591; active means well fitted inhibition curve with a large enough effect in the signal ratio in the repeat runs, not every such curve was filed as active; the % refers to the signal ratio). An outline of the steps:
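Reporter line CRE-bla HEK 293T in dialyzed-FBS DMEM; cells preincubated 18 h, treated 3 h with compound plus NKH477 (0.25 uM final); LiveBLAzer FRET, 2 h RT.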

The target of experiment [16] is Beta-2 adrenergic receptor (Homo sapiens) (UniProt P07550). In words: Adrenergic beta2 receptor (ADRB2) small molecule antagonists, cell-based qHTS assay (AID 1963592). Further: nearly all actives have a fitted effect of over 50% in size. Further: potency means the concentration at half of the fitted maximal effect. On activity change, negative = inhibition: series mostly up to about 92 µM. The method in brief:
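Assay format: CHO-ADRB2 cells, 18-20hr seeding at 37C/5% CO2, then compound plus 1nM isoproterenol agonist mix for 0.5hr RT. Homogeneous time-resolved fluorescence cAMP detection after 1hr, expressed as 665/615 nm ratio.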

Experiment [17] addresses D(2) dopamine receptor (Homo sapiens) (UniProt P14416). In words: Dopamine D2 receptor (DRD2) small molecule antagonists, cell-based qHTS assay (AID 1963595; active means well fitted inhibition curve with a large enough effect in the signal ratio in the repeat runs, with a control signal flat; the % refers to the signal ratio). The method in brief:
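Human DRD2 antagonist qHTS measuring cAMP by HTRF. The cells are exposed to compound for 10 min, then to NKH477 (200 nM) and quinpirole (12 nM) for 30 min at RT, with Ro20-1724 (0.1 mM) present throughout.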

Experiment [18] is described as follows: p53 small molecule agonists, cell-based qHTS assay with rat liver microsomes (AID 1963578). The method in brief:
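Quantitative HTS of the Tox21 10K library: p53RE-bla cells, rat liver microsomes plus NADPH at 0.5 mg/mL final each, 16 h at 37 C, beta-lactamase fluorescence detection.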

The target of experiment [19] is D(2) dopamine receptor (Homo sapiens) (UniProt P14416). Put plainly: Dopamine D2 receptor (DRD2) small molecule agonists, cell-based qHTS assay (AID 1963594). Further: nearly all actives have a fitted effect of over 35% in size. The method in brief: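 cAMP accumulation in DRD2-HEK293 cells measured by HTRF after 1 h detection; compounds added 10 min before NKH477 (200nM […]) forskolin-analogue stimulation, 30 min at room temperature, with Ro20-1724 present at 0.1 mM final.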
On the % scale 0 is the no-effect control and ±100 the full control effect.

Chain of 5-hydroxytryptamine receptor 2A (Homo sapiens) (P28223 whole entry, looked up): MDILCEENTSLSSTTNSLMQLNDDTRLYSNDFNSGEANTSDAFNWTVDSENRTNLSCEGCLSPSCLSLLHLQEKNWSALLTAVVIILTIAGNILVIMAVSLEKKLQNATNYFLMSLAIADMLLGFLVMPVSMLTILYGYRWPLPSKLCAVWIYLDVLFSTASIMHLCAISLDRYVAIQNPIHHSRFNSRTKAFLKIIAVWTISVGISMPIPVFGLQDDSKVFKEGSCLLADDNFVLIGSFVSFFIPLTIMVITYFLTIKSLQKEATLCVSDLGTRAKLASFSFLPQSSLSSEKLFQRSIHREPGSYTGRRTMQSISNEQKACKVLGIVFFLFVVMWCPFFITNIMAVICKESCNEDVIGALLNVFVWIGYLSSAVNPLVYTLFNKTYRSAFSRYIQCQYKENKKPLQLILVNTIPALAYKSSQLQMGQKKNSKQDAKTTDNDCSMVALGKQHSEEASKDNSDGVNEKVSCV
Chain of Muscarinic acetylcholine receptor M1 (Homo sapiens) (P11229 whole entry, looked up): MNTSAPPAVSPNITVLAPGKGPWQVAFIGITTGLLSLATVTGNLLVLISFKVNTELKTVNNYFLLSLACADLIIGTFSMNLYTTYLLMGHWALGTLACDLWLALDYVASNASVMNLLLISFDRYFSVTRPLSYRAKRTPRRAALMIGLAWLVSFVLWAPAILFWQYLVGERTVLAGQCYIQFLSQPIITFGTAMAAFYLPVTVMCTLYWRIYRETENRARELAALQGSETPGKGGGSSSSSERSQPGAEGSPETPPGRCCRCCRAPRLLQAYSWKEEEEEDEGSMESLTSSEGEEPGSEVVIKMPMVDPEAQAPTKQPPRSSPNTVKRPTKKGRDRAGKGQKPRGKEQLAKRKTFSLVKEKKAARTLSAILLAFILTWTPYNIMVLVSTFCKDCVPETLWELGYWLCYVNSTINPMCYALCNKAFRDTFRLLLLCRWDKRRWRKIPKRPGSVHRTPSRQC
Chain of KiSS-1 receptor (Homo sapiens) (Q969F8 whole entry, looked up): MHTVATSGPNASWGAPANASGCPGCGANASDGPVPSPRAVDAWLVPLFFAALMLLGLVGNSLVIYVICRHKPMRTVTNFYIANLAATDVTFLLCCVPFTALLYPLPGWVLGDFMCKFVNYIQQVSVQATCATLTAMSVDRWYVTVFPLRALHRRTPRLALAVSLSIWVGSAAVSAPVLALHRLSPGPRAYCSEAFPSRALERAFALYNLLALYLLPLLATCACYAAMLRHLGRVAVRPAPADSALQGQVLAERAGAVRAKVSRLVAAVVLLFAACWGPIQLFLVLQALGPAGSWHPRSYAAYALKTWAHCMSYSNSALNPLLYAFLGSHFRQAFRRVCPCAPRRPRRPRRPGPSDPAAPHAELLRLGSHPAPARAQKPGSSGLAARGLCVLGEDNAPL
Chain of Beta-2 adrenergic receptor (Homo sapiens) (P07550 whole entry, looked up): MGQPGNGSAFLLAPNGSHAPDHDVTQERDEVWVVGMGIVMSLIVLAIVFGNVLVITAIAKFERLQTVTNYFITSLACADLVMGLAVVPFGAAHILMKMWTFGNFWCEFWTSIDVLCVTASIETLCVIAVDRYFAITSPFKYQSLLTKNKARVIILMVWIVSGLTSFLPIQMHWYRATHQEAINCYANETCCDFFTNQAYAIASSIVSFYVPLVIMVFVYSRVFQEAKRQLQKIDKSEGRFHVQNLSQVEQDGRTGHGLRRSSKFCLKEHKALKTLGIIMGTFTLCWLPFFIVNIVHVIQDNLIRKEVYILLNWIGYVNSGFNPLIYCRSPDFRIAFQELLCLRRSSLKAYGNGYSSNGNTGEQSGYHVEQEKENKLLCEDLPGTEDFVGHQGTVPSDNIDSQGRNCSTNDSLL
Chain of D(2) dopamine receptor (Homo sapiens) (P14416 whole entry, looked up): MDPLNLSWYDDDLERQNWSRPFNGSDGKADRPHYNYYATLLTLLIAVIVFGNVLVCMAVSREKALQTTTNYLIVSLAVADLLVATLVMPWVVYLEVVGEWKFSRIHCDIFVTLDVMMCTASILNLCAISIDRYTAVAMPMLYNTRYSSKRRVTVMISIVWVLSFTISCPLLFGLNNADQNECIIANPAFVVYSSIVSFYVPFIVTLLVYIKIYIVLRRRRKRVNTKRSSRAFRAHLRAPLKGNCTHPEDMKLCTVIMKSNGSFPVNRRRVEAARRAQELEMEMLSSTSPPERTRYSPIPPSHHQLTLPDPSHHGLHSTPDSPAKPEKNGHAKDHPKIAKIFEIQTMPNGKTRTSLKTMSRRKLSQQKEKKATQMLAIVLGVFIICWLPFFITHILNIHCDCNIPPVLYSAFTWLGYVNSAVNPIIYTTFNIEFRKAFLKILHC

`[Cu+]`: the Potency entry in experiment [1], in [5], in experiment [6], in [7], in experiment [8] and in [9] was “inactive” throughout. The Potency entry in experiment [10], in [11], in experiment [12], in experiment [13], in experiment [14] and in [15] was “inactive” in each case. In addition, the Potency result in [16] and in experiment [17] was “inactive” each time. In addition, in experiment [2], the Potency is 54.5 µM (active). Also, the outcome in [3] and in experiment [4] was inactive.

As to `O=C(O)c1cc(N=Nc2ccc([N+](=O)[O-])cc2)ccc1O`, the Potency in experiment [1] is 26.8 µM (active). Besides, the Potency result in experiment [2], in [5], in [18], in [6], in [7] and in experiment [10] was “inactive” in each case. Further, the Potency result in experiment [12], in [13], in experiment [16], in [19] and in experiment [17] was “inactive” each time. Moreover, the outcome in experiment [3] and in experiment [4] was inactive.

Consider `Nc1cc(Cl)c(O)c(Cl)c1`, for which the Potency result in experiment [1], in experiment [5], in [18], in [6], in experiment [7] and in experiment [8] was “inactive” throughout. In addition, the Potency entry in experiment [10], in experiment [11], in experiment [12], in [13] and in [19] was “inactive” throughout. Besides, the Potency in [2] is 54.5 µM (active). Further, the result in experiment [3] and in experiment [4] was inactive.

Consider `CN(C(=O)CCCOc1ccc2[nH]c(=O)ccc2c1)C1CCCCC1`, for which the Potency in experiment [1] was 10.6 µM (active). The Potency entry in [2], in experiment [5], in experiment [18], in experiment [6], in experiment [7] and in experiment [8] was “inactive” each time. Besides, the Potency entry in experiment [16] and in experiment [19] was “inactive” throughout. Also, the outcome in experiment [3] and in experiment [4] was inactive.

Take `CCCCCCCCCCCC(=O)NCCCN(C)C`: the Potency is 27.3 µM (active) in [1]; 45.8 µM (active) in experiment [6]; 32.4 µM (active) in experiment [8]; 1.68 µM (active) in experiment [10]; 8.4 µM (active) in experiment [12]. The Potency entry in experiment [2], in experiment [5], in experiment [18], in experiment [11], in experiment [13] and in experiment [16] was “inactive” in each case. For the same compound, in experiment [19], the Potency result is “inactive”. Also, the result in experiment [3] and in experiment [4] was inactive.

Turning to `CCCS(=O)c1ccc2nc(NC(=O)OC)[nH]c2c1` (stereo not given), the Potency result in [1], in experiment [2], in experiment [5], in [18], in experiment [6] and in experiment [8] was “inactive” each time. The Potency result in [10], in experiment [11], in [12], in [14], in experiment [16] and in experiment [17] was “inactive” in each case. Moreover, the result in experiment [3] and in experiment [4] was inactive.

On to `CN(C)CCCOc1nn(Cc2ccccc2)c2ccccc12`, for which the Potency entry in experiment [1], in experiment [2], in experiment [5], in experiment [18], in [6] and in experiment [7] was “inactive” in each case. The Potency result in experiment [11], in experiment [12], in experiment [13], in experiment [19] and in experiment [17] was “inactive” throughout. The result in experiment [3] and in [4] was inactive. Further, the Potency in [16] is 26.6 µM (active).

Take `FC(F)(F)C(F)(F)C(F)(F)C(F)(F)C(F)(F)C(F)(F)C(F)(F)C(F)(F)C(F)(F)C(F)(F)F`: the activity change, negative = cytotoxicity was 2.36% [at 8.39 µM] in experiment [1], 2.89% [at 5.99 µM] in experiment [6] and -0.558% [at 5.99 µM] in experiment [7]. Further, in experiment [2], the activity, positive = activation is -2.47% [at 8.39 µM]. For the same compound, the activation was -3.4% [at 6.97 µM] in experiment [3]; -1.63% [at 5.23 µM] in experiment [4]; 0.0412% [at 5.99 µM] in experiment [5]; -3.19% [at 5.99 µM] in experiment [18]; -0.0202% [at 5.99 µM] in experiment [9]; 9.84% [at 7.02 µM] in experiment [11]. In addition, the activation in [13] is -0.0294% [at 6.97 µM]; in experiment [14] it was -1.41% [at 8.39 µM]. In addition, the values for the activity, negative = inhibition in experiment [10] and in experiment [12] were -16.5% [at 5.62 µM] and 8.35% [at 5.58 µM], respectively. Further, the activity change, negative = inhibition in [15] is -8.96% [at 8.39 µM]; in experiment [16], 4.67% [at 8.39 µM]; in experiment [17], 10.1% [at 8.38 µM].
